Results filed as inconclusive are left out. Active and inactive are the calls of the source. Unless noted, the call rests on the fitted dose curve.
Assays:
[1] = Nuclear factor erythroid 2-related factor 2/antioxidant responsive element (Nrf2/ARE) small molecule agonists: qHTS cell viability counter screen in human keratinocytes (AID 1919968; active means well fitted curve in the direction sought with a large enough effect in the repeat runs; an effect the other way counts as inactive or inconclusive; further: nearly all actives have a fitted effect of over 55% in size)
Method in brief: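 KeratinoSens cells (HaCaT keratinocytes stably carrying an ARE-luciferase reporter) were seeded at 1,500 cells/well and rested 5 h at 37 C/5% CO2. They were then exposed to compounds in DMSO for 23 h. Viability was read by CellTiter-Fluor fluorescence after 1 h.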

[2] = Nuclear factor erythroid 2-related factor 2/antioxidant responsive element (Nrf2/ARE) small molecule agonists: luciferase reporter gene qHTS assay in human keratinocytes (AID 1919969); further: nearly all actives have a fitted effect of over 35% in size; further: potency means the concentration at half of the fitted maximal effect
[3] = target: Gonadotropin-releasing hormone receptor (Homo sapiens) (UniProt P30968); experiment: Human gonadotropin-releasing hormone receptor (GnRHR) small molecule agonists, calcium flux assay in GnRHR-HEK293 cells (AID 1920063); further: nearly all actives have a fitted effect of over 35% in size
Method in brief: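 HEK293 cells stably expressing human GnRHR were plated 18 h at 37 °C, loaded with calcium dye 1 h at 37 °C, then given compound in agonist mode; fluorescence (Ex/Em 480/540) read kinetically for 3 min at 1 s intervals.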

[4] = target: KiSS-1 receptor (Homo sapiens) (UniProt Q969F8); experiment: Human kisspeptin (KISS1R) small molecule agonists, calcium flux assay in KISS1R-HEK293 cells (AID 1920064; active means well fitted curve in the direction sought with a large enough effect in the repeat runs; an effect the other way counts as inactive or inconclusive)
Method in brief: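 HEK293 cells stably expressing human KISS1R were plated 18 h at 37 °C, loaded with calcium dye for 1 h at 37 °C, then given compound by pin tool. Fluorescence (Ex/Em 480/540) was read kinetically for 3 min.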

[5] = G protein-coupled receptor (GPCR) small molecule agonists, calcium flux assay: HEK293 wild type cell line counter screen (AID 1920065)
Method in brief: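 Cells were plated and cultured 18 h at 37 C/5% CO2, then loaded with calcium dye for 1 h at 37 C. Compounds in DMSO were pin-transferred in agonist mode, and fluorescence (Ex/Em 480/540) was read kinetically for 3 min at 1 s intervals.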

[6] = p53 small molecule agonists, cell-based qHTS assay with human liver microsomes: qHTS cell viability counter screen (AID 1963579); further: nearly all actives have a fitted effect of over 45% in size
Method in brief: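 Metabolic activation used human liver microsomes and NADPH, both 0.5 mg/mL final, over 16 hours at 37 C on p53RE-bla cells (4,000/well). Cytotoxicity measured by CellTiter-Glo luminescence, 30 min at room temperature.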

[7] = p53 small molecule agonists, cell-based qHTS assay with rat liver microsomes: qHTS cell viability counter screen (AID 1963580); further: nearly all actives have a fitted effect of over 45% in size
Method in brief: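 p53RE-bla HCT-116 cells (4,000/well) rested 5 h at 37 C, then given Tox21 compounds in DMSO with rat liver microsomes (0.5 mg/mL final) plus NADPH (0.5 mg/mL final) for 16 h at 37 C. Viability read by CellTiter-Glo luminescence after 30 min at room temperature.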

[8] = target: 5-hydroxytryptamine receptor 2A (Homo sapiens) (UniProt P28223); experiment: 5-hydroxytryptamine receptor 2A (HTR2A) small molecule antagonists, cell-based qHTS assay (AID 1963586); further: nearly all actives have a fitted effect of over 45% in size
Method in brief: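 Antagonist-mode intracellular calcium assay: DOI (4 nM) added after 5 min compound pre-incubation at room temperature to dye-loaded HTR2A-CHO cells. Fluorescence followed for 3 min, sampled every second.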

[9] = target: 5-hydroxytryptamine receptor 2A (Homo sapiens) (UniProt P28223); experiment: 5-hydroxytryptamine receptor 2A (HTR2A) small molecule agonists, cell-based qHTS assay (AID 1963587); further: nearly all actives have a fitted effect of over 30% in size
Method in brief: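 HTR2A-CHO cells, plated 18 h at 37 C/5% CO2, dye-loaded 1 h at 37 C; compounds in DMSO added by pin tool (agonist mode). Intracellular calcium flux read as kinetic fluorescence on FDSS over 2 min at 1 s intervals.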

[10] = cAMP Responsive Elements (CRE) small molecule agonists, cell-based qHTS assay (AID 1963590)
Method in brief: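 CRE-bla HEK 293T cells in DMEM with 10% dialyzed FBS, NEAA, pyruvate and 25 mM HEPES were plated 18 h at 37 C/5% CO2, then exposed to compounds in DMSO for 3 h before LiveBLAzer B/G FRET substrate addition.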

[11] = cAMP Responsive Elements (CRE) small molecule antagonists, cell-based qHTS assay (AID 1963591; active means well fitted inhibition curve with a large enough effect in the signal ratio in the repeat runs, not every such curve was filed as active; the % refers to the signal ratio)
Method in brief: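 CRE-bla HEK293T cells were plated 18 h at 37 °C/5% CO2, pinned with compound in DMSO, then stimulated with NKH477 at 0.25 uM final for 3 h. LiveBLAzer B/G FRET substrate was added and plates incubated 2 h at room temperature.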

[12] = target: Beta-2 adrenergic receptor (Homo sapiens) (UniProt P07550); experiment: Adrenergic beta2 receptor (ADRB2) small molecule antagonists, cell-based qHTS assay (AID 1963592); further: series mostly up to about 92 µM; nearly all actives have a fitted effect of over 50% in size
Method in brief: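 Cells (CHO, stable ADRB2 overexpression) incubated 18-20hr at 37C; compounds added from DMSO; agonist mix (1nM isoproterenol, 100uM IBMX, 25uM Ro-20-1724) added; 0.5hr RT; d2-cAMP and anti-cAMP-cryptate added; 1hr RT; 665/615 nm read.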

[13] = target: D(2) dopamine receptor (Homo sapiens) (UniProt P14416); experiment: Dopamine D2 receptor (DRD2) small molecule agonists, cell-based qHTS assay (AID 1963594); further: nearly all actives have a fitted effect of over 35% in size; further: potency means the concentration at half of the fitted maximal effect
Method in brief: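 HEK293 cells stably expressing DRD2 were cultured 24 h at 37 C, then given Ro20-1724 (0.1 mM final) and compounds for 10 min at room temperature. NKH477 (200nM) was then added for 30 min. cAMP was read by HTRF.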

[14] = target: D(2) dopamine receptor (Homo sapiens) (UniProt P14416); experiment: Dopamine D2 receptor (DRD2) small molecule antagonists, cell-based qHTS assay (AID 1963595; active means well fitted inhibition curve with a large enough effect in the signal ratio in the repeat runs, with a control signal flat; the % refers to the signal ratio; further: potency means the concentration at half of the fitted maximal effect)
Method in brief: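 Human DRD2 antagonist qHTS measuring cAMP by HTRF. The cells are exposed to compound for 10 min, then to NKH477 (200 nM) and quinpirole (12 nM) for 30 min at RT, with Ro20-1724 (0.1 mM) present throughout.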

[15] = p53 small molecule agonists, cell-based qHTS assay: qHTS cell viability counter screen (AID 1963581); further: nearly all actives have a fitted effect of over 45% in size
Method in brief: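 p53RE-bla HCT-116 cells were exposed to compounds for 16 h at 37 C; after the beta-lactamase FRET read in the same wells, CellTiter-Glo was added and luminescence (intracellular ATP) read after 30 min at room temperature.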

[16] = target: Muscarinic acetylcholine receptor M1 (Homo sapiens) (UniProt P11229); experiment: Cholinergic receptor muscarinic 1 (CHRM1) small molecule antagonists, cell-based qHTS assay (AID 1963588); further: nearly all actives have a fitted effect of over 40% in size; further: potency means the concentration at half of the fitted maximal effect
Method in brief: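 CHRM1-CHO calcium-flux assay, antagonist mode. Cells were seeded 18 h, dye-loaded 1 h at 37 C and given compound for 5 min at RT, then acetylcholine was added at 50nM. FDSS fluorescence was read 3 min; 15 concentrations, three runs.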

[17] = target: Muscarinic acetylcholine receptor M1 (Homo sapiens) (UniProt P11229); experiment: Cholinergic receptor muscarinic 1 (CHRM1) small molecule agonists, cell-based qHTS assay (AID 1963589); further: nearly all actives have a fitted effect of over 35% in size
Method in brief: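 CHO cells stably expressing human CHRM1, seeded 18 h at 37 C/5% CO2, dye-loaded 1 h at 37 C, then given compound in agonist mode; intracellular calcium fluorescence read kinetically at 1 s intervals. Fifteen concentrations, three independent runs.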

[18] = target: Beta-2 adrenergic receptor (Homo sapiens) (UniProt P07550); experiment: Adrenergic beta2 receptor (ADRB2) small molecule agonists, cell-based qHTS assay (AID 1963593); further: potency means the concentration at half of the fitted maximal effect;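 on activation: CHO cells stably overexpressing human ADRB2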
Method in brief: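 CHO cells stably over-expressing ADRB2 were plated overnight at 37C, then dosed with compounds plus a stimulation mix containing 100uM IBMX and 25uM Ro-20-1724 for 0.5hr at room temperature. cAMP was measured by HTRF competition, 1hr.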

[19] = p53 small molecule agonists, cell-based qHTS assay (AID 1963582; active means well fitted activation curve with a large enough effect in the signal ratio in the repeat runs, not every such curve was filed as active; the % refers to the signal ratio)
Method in brief: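 p53RE-bla beta-lactamase reporter cells rested 5 h at 37 C/5% CO2, then received compounds in DMSO by pin transfer and were incubated 16 h at 37 C. LiveBLAzer B/G FRET substrate was loaded for 2 h at room temperature before fluorescence reading.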

Measured: Potency

5-hydroxytryptamine receptor 2A (Homo sapiens), sequence (P28223 whole entry, looked up): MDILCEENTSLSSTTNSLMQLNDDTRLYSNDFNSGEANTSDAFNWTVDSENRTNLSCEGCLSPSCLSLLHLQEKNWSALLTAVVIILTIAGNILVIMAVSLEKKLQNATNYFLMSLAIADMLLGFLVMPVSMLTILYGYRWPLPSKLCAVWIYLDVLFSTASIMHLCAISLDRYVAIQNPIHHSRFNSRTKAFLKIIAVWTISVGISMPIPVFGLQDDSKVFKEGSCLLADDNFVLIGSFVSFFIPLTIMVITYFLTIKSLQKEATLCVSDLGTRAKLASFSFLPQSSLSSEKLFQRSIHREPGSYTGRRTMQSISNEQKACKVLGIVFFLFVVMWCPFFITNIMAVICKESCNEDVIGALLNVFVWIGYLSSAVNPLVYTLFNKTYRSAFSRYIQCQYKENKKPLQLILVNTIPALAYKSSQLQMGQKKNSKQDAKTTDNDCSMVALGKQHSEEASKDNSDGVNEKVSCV
Beta-2 adrenergic receptor (Homo sapiens), sequence (P07550 whole entry, looked up): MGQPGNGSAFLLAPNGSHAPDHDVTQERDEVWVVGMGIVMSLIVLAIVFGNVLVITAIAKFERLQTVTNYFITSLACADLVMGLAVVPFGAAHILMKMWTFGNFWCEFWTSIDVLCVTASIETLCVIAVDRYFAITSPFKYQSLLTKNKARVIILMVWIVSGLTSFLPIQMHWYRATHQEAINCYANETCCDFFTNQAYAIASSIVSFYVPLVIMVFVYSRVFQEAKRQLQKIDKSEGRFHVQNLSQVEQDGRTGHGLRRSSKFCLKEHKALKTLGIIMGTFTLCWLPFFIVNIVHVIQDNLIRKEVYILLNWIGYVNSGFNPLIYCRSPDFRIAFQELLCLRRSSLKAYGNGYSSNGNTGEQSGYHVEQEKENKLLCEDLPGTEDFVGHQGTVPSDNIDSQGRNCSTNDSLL
Muscarinic acetylcholine receptor M1 (Homo sapiens), sequence (P11229 whole entry, looked up): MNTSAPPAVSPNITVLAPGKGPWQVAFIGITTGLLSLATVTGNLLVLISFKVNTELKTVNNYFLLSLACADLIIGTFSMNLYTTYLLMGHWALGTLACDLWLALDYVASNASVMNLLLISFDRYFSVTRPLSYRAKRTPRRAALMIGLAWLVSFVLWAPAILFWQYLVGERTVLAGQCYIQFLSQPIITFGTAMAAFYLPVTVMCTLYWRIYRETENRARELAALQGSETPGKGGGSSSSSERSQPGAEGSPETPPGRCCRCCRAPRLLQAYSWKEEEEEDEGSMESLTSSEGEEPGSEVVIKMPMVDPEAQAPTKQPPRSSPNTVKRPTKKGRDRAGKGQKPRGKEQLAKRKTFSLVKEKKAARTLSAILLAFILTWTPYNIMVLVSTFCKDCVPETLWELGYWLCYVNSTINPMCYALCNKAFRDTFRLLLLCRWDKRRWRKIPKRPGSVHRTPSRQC
KiSS-1 receptor (Homo sapiens), sequence (Q969F8 whole entry, looked up): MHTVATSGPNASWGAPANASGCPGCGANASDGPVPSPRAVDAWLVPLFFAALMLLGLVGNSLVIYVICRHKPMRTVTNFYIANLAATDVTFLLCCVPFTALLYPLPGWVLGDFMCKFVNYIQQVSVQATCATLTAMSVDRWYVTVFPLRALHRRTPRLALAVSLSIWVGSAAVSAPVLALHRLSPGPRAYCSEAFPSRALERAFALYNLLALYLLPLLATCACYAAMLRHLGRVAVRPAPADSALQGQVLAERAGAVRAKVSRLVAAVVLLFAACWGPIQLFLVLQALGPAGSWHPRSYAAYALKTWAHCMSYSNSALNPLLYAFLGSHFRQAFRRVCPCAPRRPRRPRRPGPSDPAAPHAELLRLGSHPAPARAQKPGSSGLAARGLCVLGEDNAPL
D(2) dopamine receptor (Homo sapiens), sequence (P14416 whole entry, looked up): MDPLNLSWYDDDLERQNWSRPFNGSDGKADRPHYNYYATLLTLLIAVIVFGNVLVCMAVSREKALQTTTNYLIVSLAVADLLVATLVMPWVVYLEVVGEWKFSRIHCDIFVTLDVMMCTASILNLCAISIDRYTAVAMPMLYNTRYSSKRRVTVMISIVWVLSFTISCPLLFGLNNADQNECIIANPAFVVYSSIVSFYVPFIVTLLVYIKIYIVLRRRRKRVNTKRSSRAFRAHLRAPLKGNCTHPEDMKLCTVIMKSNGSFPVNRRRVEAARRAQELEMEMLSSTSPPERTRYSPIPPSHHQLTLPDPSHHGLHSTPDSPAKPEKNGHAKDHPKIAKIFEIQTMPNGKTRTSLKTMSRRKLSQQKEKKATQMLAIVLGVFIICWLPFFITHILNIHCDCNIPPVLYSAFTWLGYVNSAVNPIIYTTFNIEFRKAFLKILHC
Gonadotropin-releasing hormone receptor (Homo sapiens), sequence (P30968 whole entry, looked up): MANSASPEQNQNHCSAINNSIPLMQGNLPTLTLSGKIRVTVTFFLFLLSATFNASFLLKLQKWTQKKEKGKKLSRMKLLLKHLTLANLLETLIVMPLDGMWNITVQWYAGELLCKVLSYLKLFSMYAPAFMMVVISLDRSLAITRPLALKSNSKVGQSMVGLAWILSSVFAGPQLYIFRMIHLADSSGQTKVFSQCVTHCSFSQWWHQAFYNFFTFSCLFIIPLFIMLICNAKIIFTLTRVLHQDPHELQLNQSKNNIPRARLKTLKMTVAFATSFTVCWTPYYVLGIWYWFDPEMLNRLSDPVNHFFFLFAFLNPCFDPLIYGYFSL

CN(C)CCOC(=O)C(c1ccccc1)C1(O)CCCC1 (stereo not drawn)
inactive: [1] | [2] | [3] | [4] | [5] | [6] | [7] | [8] | [9] | [10] | [11] | [12] | [13] | [14]

CC(Cc1ccccc1)(NC(=O)CN)c1ccccc1 (stereo not drawn)
inactive: [1] | [2] | [3] | [4] | [5] | [6] | [15] | [8] | [9] | [16] | [17] | [10] | [11] | [12] | [18] | [14]

CC(C)[C@H]1CC[C@H](C)C[C@@H]1O
inactive: [1] | [2] | [3] | [4] | [5] | [6] | [7] | [8] | [16] | [17] | [10] | [11] | [12] | [18] | [14]
active: [13] 57.9 µM

CCOC(=O)Nc1ccc2c(c1)N(C(=O)CCN1CCOCC1)c1ccccc1S2
active: [16] 0.918 µM
inactive: [1] | [2] | [3] | [4] | [5] | [6] | [15] | [19] | [9] | [17] | [10] | [12] | [13] | [14]

C[C@@H](Oc1ccc(CNC(=O)c2cccnc2Oc2ccc3c(c2)OCO3)c(F)c1)C(=O)O
inactive: [1] | [2] | [3] | [4] | [5] | [6] | [7] | [8] | [9] | [16] | [17] | [10] | [12] | [13] | [14]

CCCCOc1ccc(CC(=O)NO)cc1
inactive: [1] | [2] | [3] | [4] | [5] | [6] | [7] | [16] | [11] | [12] | [18] | [13]

NCCNC(=O)c1ccc(Cl)cn1
inactive: [1] | [2] | [3] | [4] | [5] | [6] | [7] | [16] | [17] | [11] | [12] | [18] | [13] | [14]

COc1cc(NCc2ccc3nc(N)nc(N)c3c2C)cc(OC)c1OC
inactive: [1] | [2] | [3] | [4] | [5] | [6] | [7] | [8] | [9] | [16] | [17] | [12] | [18] | [13] | [14]

O=C1NC(=O)c2cccc3cccc1c23
inactive: [1] | [2] | [3] | [4] | [5] | [6] | [7] | [8] | [9] | [16] | [11] | [12] | [18] | [13] | [14]

CC(C)(CO)[C@@H](O)C(=O)NCCCO
inactive: [1] | [2] | [3] | [4] | [5] | [6] | [7] | [10] | [11] | [12] | [18] | [13] | [14]

CN(C)CC[C@@H](c1ccc(Br)cc1)c1ccccn1
inactive: [1] | [2] | [3] | [4] | [5] | [6] | [7] | [17] | [10] | [11] | [12] | [18] | [13] | [14]

CN(c1nccc(=O)[nH]1)C1CCN(c2nc3ccccc3n2Cc2ccc(F)cc2)CC1
inactive: [1] | [2] | [3] | [4] | [5] | [6] | [7] | [8] | [16] | [17] | [12] | [18] | [13] | [14]

c1cc[c]([Bi]([c]2ccccc2)[c]2ccccc2)cc1
inactive: [1] | [3] | [4] | [5] | [6] | [7] | [8] | [9] | [16] | [17] | [13]
active: [2] 4.86 µM | [18] 1.72 µM | [14] 9.69 µM

COc1ccc2c(c1)c1c3n2CCN(C)C3=NCC1
inactive: [1] | [2] | [3] | [4] | [5] | [6] | [7] | [8] | [9] | [16] | [17] | [10] | [11] | [12] | [13] | [14]

CC1(C)CC(O)CC(C)(C)N1[O]
inactive: [1] | [2] | [3] | [4] | [5] | [6] | [7] | [8] | [9] | [16] | [17] | [10] | [11] | [12] | [13] | [14]

O=C1c2cccc3c2[C@H](CCC3)CN1[C@@H]1CN2CCC1CC2
inactive: [1] | [2] | [3] | [4] | [5] | [6] | [7] | [8] | [9] | [17] | [10] | [11] | [12] | [14]

Source: PubChem BioAssay (Tox21)
